Measured values as given in PubChem BioAssay.
Active and inactive are the calls of the source.

Test: S. cerevisiae RM11-1a growth modifiers, primary screen, strain RM11-1a, OD600, basal, 24 h (AID 1177);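 note: cultures grown under basal conditions with no added stressor; test concentration not given here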
Details: OD600, 24 h, higher = more signal, called active from +8 up or from −8 down

SMILES	z-score
NC(=O)[C@@]1(Cc2ccccc2)COC(c2ccc(OCCCO)cc2)=N1	1.58 (inactive)
CCOC(=O)C[C@H]1[C@H](OC(=O)c2ccc(C(=O)c3ccccc3)cc2)[C@@H](NC(=O)c2ccc3ccccc3n2)c2cc(OCCCO)ccc2N1C(=O)Cc1ccc(OC)cc1	0.0192 (inactive)
COC(=O)[C@@H]1N=C(c2ccc(OCCCO)cc2)O[C@@H]1c1ccccc1	-0.763 (inactive)
CCOc1cc(C(O)C2C=CC3C(=O)NC(=O)C3N2Nc2ccc(Cl)cc2Cl)ccc1O (stereo not given)	0.358 (inactive)
CCOC(=O)C=Cc1cccc(C)c1O	-4.67 (inactive)
COC(=O)[C@@]1(Cc2ccc(OC)cc2)[C@H]2c3cc(C(=O)N4CCCC4)n(CCO)c3C[C@H]2CN1C(=O)c1ccccc1	0.941 (inactive)
CC1=C2[C@@H](CCc3ccccc3)OB(O)C[C@@H]2[C@@H]2C(=O)N(Cc3ccccc3)C(=O)[C@@H]2C1	-0.849 (inactive)
C=CC[C@@H](OC(=O)Nc1ccc(SC)cc1)c1ccc(O)c(F)c1	-6.97 (inactive)
COCCCNC(=O)[C@@]1(CCC(=O)OC(C)(C)C)N=C(c2ccc(OCCCO)cc2)O[C@H]1c1ccccc1N=[N+]=[N-]	0.252 (inactive)
CCOC(=O)C[C@H]1[C@H](OC(=O)c2cc3ccccc3oc2=O)[C@@H](NC(=O)CC(C)C)c2cc(OCCCO)ccc2N1C(=O)c1ccc2ccccc2n1	1.44 (inactive)
Cc1ccc(C(C)CC(O)C2C=CC3C(=O)N(c4ccccc4)C(=O)C3N2Nc2ccccc2)o1 (stereo not given)	0.184 (inactive)
CN(C)c1ccc(C(O)C2C=CC3C(=O)NC(=O)C3N2Nc2ccccn2)cc1 (stereo not given)	0.489 (inactive)
CCCCN1CC=CC23O[C@@H]4/C=C\CCCOC(=O)C4[C@H]2C(=O)N(CCO)[C@@H]3C1=O (stereo not given in full)	0.507 (inactive)
COc1ccc([Si](C)(C)[C@@H]2[C@@H](CCO)O[C@]3(C(=O)N(Cc4ccccc4)c4ccc(N5C(=O)c6cccc7cccc5c67)cc43)[C@H]2C)cc1	4.59 (inactive)
Oc1ccc2cc[n+](Cc3cc4c(cc3Br)OCO4)cc2c1	1.31 (inactive)
CCCNC(=O)[C@@H]1c2ccccc2C(=O)N(Cc2ccc(OC(F)(F)F)cc2)[C@H]1c1ccc(CO)cc1	0.532 (inactive)
COCCOC(=O)N1C(=O)[C@@]2(c3cc(C#CC4=CCCCC4)ccc31)[C@H](c1ccccc1OCCO)N1[C@H](c3ccccc3)[C@H](c3ccccc3)OC(=O)[C@H]1[C@@H]2C(=O)NC[C@H](O)c1ccccc1	2.08 (inactive)
O=C1N(CCS(=O)(=O)c2ccccc2)c2ccccc2[C@H]2OC(c3ccc(OCCCO)cc3)=N[C@@]12Cc1ccccc1	2.01 (inactive)

SMILES	z-score
[N-]=[N+]=Nc1ccccc1C[C@]1(C(=O)NCCN2CCOCC2)COC(c2ccc(OCCCO)cc2)=N1	-0.71 (inactive)
C=CC[C@@]1(C(=O)NCCCOC)N=C(c2ccc(OCCCO)cc2)O[C@@H]1c1ccccc1N=[N+]=[N-]	0.464 (inactive)
COC(=O)C1=CC(CCCO)=CC(c2ccc(CN3CCCC3)cc2)N(Cc2cccc(OC(F)(F)F)c2)C=C1C(=O)OC (stereo not given)	-0.287 (inactive)
CCCC=C(CCC)[C@@H](NC(=O)c1cccs1)c1ccc(C(=O)OC)cc1	-0.27 (inactive)
CC1=C2[C@@H](CCc3ccccc3)OB(O)C[C@@H]2[C@@H]2C(=O)N(C)C(=O)[C@@H]2C1	0.154 (inactive)
COCCOC(=O)N1C(=O)[C@@]2(c3cc(C#CC4(O)CCCCCC4)ccc31)[C@H](c1ccc(O)cc1)N1[C@H](c3ccccc3)[C@H](c3ccccc3)OC(=O)[C@H]1[C@@H]2C(=O)N1CCN(c2ncccn2)CC1	0.326 (inactive)
COC(=O)[C@@]1(Cc2ccc(F)cc2)[C@H]2c3cc(C(=O)N(C)C)n(Cc4ccc(OC(F)(F)F)cc4)c3C[C@H]2CN1C(=O)c1ccccc1	0.245 (inactive)
C=CCNC(=O)[C@H]1[C@@H]2C(=O)O[C@@H](c3ccccc3)[C@@H](c3ccccc3)N2[C@@H](c2ccccc2OCCO)[C@]12C(=O)N(C(=O)OCCOC)c1ccc(C#CC3(O)CCCCCC3)cc12	0.0382 (inactive)
C=C(COC)/C(=C/C[C@H](OC(=O)c1ccncc1)c1ccccc1OCCO)c1cc(C(=O)OC)ccc1OC	-0.567 (inactive)
CC(C)c1ccc(NN2C(C(O)c3ccc(C#N)cc3)C=CC3C(=O)N(c4ccccc4)C(=O)C32)cc1 (stereo not given)	1.15 (inactive)
CC(C)NC(=O)[C@@]1(c2ccc([N+](=O)[O-])cc2)CC(=O)N(C2CCCCC2)[C@@H]1c1ccc(CO)cc1	0.852 (inactive)
CCOC(=O)C[C@H]1[C@H](OC(=O)Cc2ccc3c(c2)OCO3)[C@@H](NC(=O)c2ccc3ccccc3n2)c2cc(OCCCO)ccc2N1C(=O)c1ccccc1	0.946 (inactive)
O=c1cccc(-c2ccc([N+](=O)[O-])cc2)o1	-0.376 (inactive)
CC(C)N1C(=O)C[C@@](C(=O)O)(c2ccc([N+](=O)[O-])cc2)[C@H]1c1ccc(CO)cc1	0.196 (inactive)
CCCCCCCCCC(O)C1C=CC2C(=O)N(c3ccccc3)C(=O)C2N1Nc1cc(OC)c(OC)c(OC)c1 (stereo not given)	0.27 (inactive)
COC(=O)[C@@]1(Cc2ccc(OC)cc2)[C@H]2c3cc(C(=O)N(C)C)n(Cc4ccc(C)o4)c3C[C@H]2CN1C(=O)c1ccccc1	1.54 (inactive)
[N-]=[N+]=Nc1ccccc1C[C@]1(C(=O)NCC(O)CO)COC(c2ccc(OCCCO)cc2)=N1 (stereo not given in full)	1.73 (inactive)
